Source: PubChem BioAssay (Tox21)
Records with an inconclusive call do not appear. Active and inactive are the calls of the source. Unless noted, calls follow the shape of the full dose curve.

Tests used:
[1] = Nuclear factor erythroid 2-related factor 2/antioxidant responsive element (Nrf2/ARE) small molecule agonists: qHTS cell viability counter screen in human keratinocytes (AID 1919968; active = well fitted curve in the direction sought with a large enough effect in the repeat runs; an effect the other way counts as inactive or inconclusive; also: nearly all actives have a fitted effect of over 55% in size; also: potency is read from the fitted curve at half-maximal effect)
In short: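 In human HaCaT keratinocytes stably expressing an ARE-driven luciferase, compound exposure lasted 23 h at 37 C under 5% CO2. Viable cells are quantified with a protease-based fluorogenic reagent (CellTiter-Fluor) read 1 h after addition.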

[2] = Nuclear factor erythroid 2-related factor 2/antioxidant responsive element (Nrf2/ARE) small molecule agonists: luciferase reporter gene qHTS assay in human keratinocytes (AID 1919969); also: nearly all actives have a fitted effect of over 35% in size
[3] = target: Gonadotropin-releasing hormone receptor (Homo sapiens) (UniProt P30968); assay: Human gonadotropin-releasing hormone receptor (GnRHR) small molecule agonists, calcium flux assay in GnRHR-HEK293 cells (AID 1920063); also: nearly all actives have a fitted effect of over 35% in size; also: potency is read from the fitted curve at half-maximal effect
In short: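 Intracellular calcium rise is the read-out: engineered human GnRHR HEK293 cells, dye-loaded, are exposed to DMSO-dissolved compounds and fluorescence at Ex/Em 480/540 is tracked for 3 min.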

[4] = target: KiSS-1 receptor (Homo sapiens) (UniProt Q969F8); assay: Human kisspeptin (KISS1R) small molecule agonists, calcium flux assay in KISS1R-HEK293 cells (AID 1920064; active = well fitted curve in the direction sought with a large enough effect in the repeat runs; an effect the other way counts as inactive or inconclusive)
In short: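 Concentration-response testing used 15 concentrations in triplicate on human KISS1R-expressing HEK293 cells. Calcium-dependent fluorescence (Ex/Em 480/540) was followed kinetically for 3 min after compound transfer.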

[5] = G protein-coupled receptor (GPCR) small molecule agonists, calcium flux assay: HEK293 wild type cell line counter screen (AID 1920065)
In short: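 Fluorescence intensity signals activation. After overnight (18 h) culture and a 1 h calcium dye load at 37 C, compounds are added by pin tool and the plate read at 480/540 nm for 3 min in 1 s steps.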

[6] = p53 small molecule agonists, cell-based qHTS assay with human liver microsomes (AID 1963577);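 also: p53 response element beta-lactamase reporter cells with liver microsomes plus NADPH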
In short: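 Reporter activation was measured by LiveBLAzer fluorescence intensity in p53RE-bla cells, which had been exposed to compounds for 16 h at 37 C alongside 0.5 mg/mL human liver microsomes and 0.5 mg/mL NADPH (final concentrations).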

[7] = p53 small molecule agonists, cell-based qHTS assay with rat liver microsomes (AID 1963578)
In short: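 Compound in DMSO added to p53RE-bla cells 5 h post-plating; rat microsomes/NADPH 0.5 mg/mL final; 16 h, 37 C; LiveBLAzer 2 h RT.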

[8] = p53 small molecule agonists, cell-based qHTS assay with human liver microsomes: qHTS cell viability counter screen (AID 1963579); also: nearly all actives have a fitted effect of over 45% in size; also: potency is read from the fitted curve at half-maximal effect
In short: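 HLM-supplemented (0.5 mg/mL final) and NADPH-supplemented (0.5 mg/mL final) p53RE-bla cultures, 4,000 cells per well, were dosed with compounds in DMSO for 16 h at 37 C; luminescent ATP detection (CellTiter-Glo, 30 min, room temperature) quantified surviving cells.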

[9] = target: 5-hydroxytryptamine receptor 2A (Homo sapiens) (UniProt P28223); assay: 5-hydroxytryptamine receptor 2A (HTR2A) small molecule antagonists, cell-based qHTS assay (AID 1963586); also: nearly all actives have a fitted effect of over 45% in size
In short: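 CHO cells stably expressing human HTR2A were plated for 18 h at 37 C, then loaded with calcium dye for 1 h. Compounds were preincubated 5 min at room temperature before DOI (4 nM solution) was added. Kinetic fluorescence was read for 3 min.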

[10] = target: 5-hydroxytryptamine receptor 2A (Homo sapiens) (UniProt P28223); assay: 5-hydroxytryptamine receptor 2A (HTR2A) small molecule agonists, cell-based qHTS assay (AID 1963587); also: nearly all actives have a fitted effect of over 30% in size
In short: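 Kinetic calcium-flux fluorescence (2 min, 1 sec intervals) after compound addition in agonist mode. HTR2A-CHO cells were cultured 18 h, then dye-loaded 1 h at 37 C.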

[11] = target: Muscarinic acetylcholine receptor M1 (Homo sapiens) (UniProt P11229); assay: Cholinergic receptor muscarinic 1 (CHRM1) small molecule antagonists, cell-based qHTS assay (AID 1963588); also: nearly all actives have a fitted effect of over 40% in size
In short: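 Compounds were tested at 15 concentrations in three independent runs. Dye-loaded CHRM1-CHO cells were exposed 5 min at room temperature before stimulation by acetylcholine added at 50nM. Intracellular calcium was read kinetically on FDSS for 3 min.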

[12] = target: Muscarinic acetylcholine receptor M1 (Homo sapiens) (UniProt P11229); assay: Cholinergic receptor muscarinic 1 (CHRM1) small molecule agonists, cell-based qHTS assay (AID 1963589); also: nearly all actives have a fitted effect of over 35% in size
In short: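 Fluorescent calcium dye reports M1 activation in stably transfected CHO cells. Compounds, 15 concentrations, added after 1 h dye loading at 37 C; kinetic reading at 1 sec intervals.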

[13] = cAMP Responsive Elements (CRE) small molecule agonists, cell-based qHTS assay (AID 1963590)
In short: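 Compound exposure lasted 3 h at 37 C/5% CO2 in CRE-bla HEK 293T cells grown in assay medium with 10% dialyzed FBS and 25 mM HEPES. Reporter signal came from LiveBLAzer B/G FRET substrate, 2 h, room temperature.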

[14] = target: Beta-2 adrenergic receptor (Homo sapiens) (UniProt P07550); assay: Adrenergic beta2 receptor (ADRB2) small molecule antagonists, cell-based qHTS assay (AID 1963592); also: series mostly up to about 92 µM; nearly all actives have a fitted effect of over 50% in size
In short: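 Assay format: CHO-ADRB2 cells, 18-20hr seeding at 37C/5% CO2, then compound plus 1nM isoproterenol agonist mix for 0.5hr RT. Homogeneous time-resolved fluorescence cAMP detection after 1hr, expressed as 665/615 nm ratio.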

[15] = target: D(2) dopamine receptor (Homo sapiens) (UniProt P14416); assay: Dopamine D2 receptor (DRD2) small molecule antagonists, cell-based qHTS assay (AID 1963595; active = well fitted inhibition curve with a large enough effect in the signal ratio in the repeat runs, with a control signal flat; the % refers to the signal ratio; also: potency is read from the fitted curve at half-maximal effect)
In short: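 HTRF cAMP read-out at 665 and 620 nm emission (340 nm excitation). Antagonist mode: compounds were tested against 12 nM quinpirole in DRD2-HEK293 cells, with 200 nM NKH477 raising cAMP and 0.1 mM Ro20-1724 blocking its breakdown.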

[16] = p53 small molecule agonists, cell-based qHTS assay with rat liver microsomes: qHTS cell viability counter screen (AID 1963580); also: nearly all actives have a fitted effect of over 45% in size
In short: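 Cytotoxicity counter screen: intracellular ATP read by CellTiter-Glo luminescence in the p53 reporter wells. HCT-116 p53RE-bla cells were treated for 16 h at 37 C alongside rat liver microsomes and NADPH, each 0.5 mg/mL final.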

[17] = p53 small molecule agonists, cell-based qHTS assay: qHTS cell viability counter screen (AID 1963581); also: nearly all actives have a fitted effect of over 45% in size; also: potency is read from the fitted curve at half-maximal effect
In short: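 Luminescence from CellTiter-Glo, reflecting ATP content, serves as the cytotoxicity measure; it is taken after the 2 h reporter substrate step in HCT-116 p53RE-bla cells dosed for 16 h at 37 C.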

[18] = p53 small molecule agonists, cell-based qHTS assay (AID 1963582; active = well fitted activation curve with a large enough effect in the signal ratio in the repeat runs, not every such curve was filed as active; the % refers to the signal ratio)
In short: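 After plating, p53RE-bla cells sat 5 h in the incubator; compounds or DMSO vehicle were pinned in; a 16 h incubation at 37 C followed; FRET substrate was added and, 2 h later at RT, fluorescence was measured.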

[19] = cAMP Responsive Elements (CRE) small molecule antagonists, cell-based qHTS assay (AID 1963591; active = well fitted inhibition curve with a large enough effect in the signal ratio in the repeat runs, not every such curve was filed as active; the % refers to the signal ratio)
In short: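 Stimulation used NKH477 at a final 0.25 uM for 3 h in compound-treated CRE-bla HEK293T cells, seeded 18 h beforehand. Reporter activity was measured with LiveBLAzer B/G FRET substrate after 2 h at room temperature.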

[20] = target: D(2) dopamine receptor (Homo sapiens) (UniProt P14416); assay: Dopamine D2 receptor (DRD2) small molecule agonists, cell-based qHTS assay (AID 1963594); also: nearly all actives have a fitted effect of over 35% in size
In short: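 cAMP accumulation in DRD2-HEK293 cells measured by HTRF after 1 h detection; compounds added 10 min before NKH477 (200nM […]) forskolin-analogue stimulation, 30 min at room temperature, with Ro20-1724 present at 0.1 mM final.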

Measured: Potency

Chain of Gonadotropin-releasing hormone receptor (Homo sapiens) (P30968 whole entry, looked up): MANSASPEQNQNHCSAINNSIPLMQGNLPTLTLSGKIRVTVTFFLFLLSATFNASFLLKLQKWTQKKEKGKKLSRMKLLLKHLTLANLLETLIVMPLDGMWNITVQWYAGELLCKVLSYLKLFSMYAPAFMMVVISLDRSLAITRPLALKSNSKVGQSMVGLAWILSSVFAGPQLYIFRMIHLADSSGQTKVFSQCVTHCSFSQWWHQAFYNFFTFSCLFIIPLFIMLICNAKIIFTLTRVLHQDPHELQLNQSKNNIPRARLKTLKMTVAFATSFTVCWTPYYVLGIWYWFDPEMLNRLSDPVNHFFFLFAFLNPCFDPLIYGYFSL
Chain of D(2) dopamine receptor (Homo sapiens) (P14416 whole entry, looked up): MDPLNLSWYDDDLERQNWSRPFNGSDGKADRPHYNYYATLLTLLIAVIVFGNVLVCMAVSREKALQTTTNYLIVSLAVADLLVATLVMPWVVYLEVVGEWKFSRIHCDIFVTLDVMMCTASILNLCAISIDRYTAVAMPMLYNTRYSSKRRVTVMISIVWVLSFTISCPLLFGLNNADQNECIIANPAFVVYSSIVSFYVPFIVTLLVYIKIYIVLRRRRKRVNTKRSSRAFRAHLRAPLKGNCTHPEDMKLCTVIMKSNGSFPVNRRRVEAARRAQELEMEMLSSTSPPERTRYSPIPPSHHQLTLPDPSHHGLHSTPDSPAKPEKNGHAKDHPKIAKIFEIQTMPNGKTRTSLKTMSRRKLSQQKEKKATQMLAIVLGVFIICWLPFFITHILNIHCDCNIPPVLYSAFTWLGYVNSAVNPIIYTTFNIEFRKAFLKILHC
Chain of KiSS-1 receptor (Homo sapiens) (Q969F8 whole entry, looked up): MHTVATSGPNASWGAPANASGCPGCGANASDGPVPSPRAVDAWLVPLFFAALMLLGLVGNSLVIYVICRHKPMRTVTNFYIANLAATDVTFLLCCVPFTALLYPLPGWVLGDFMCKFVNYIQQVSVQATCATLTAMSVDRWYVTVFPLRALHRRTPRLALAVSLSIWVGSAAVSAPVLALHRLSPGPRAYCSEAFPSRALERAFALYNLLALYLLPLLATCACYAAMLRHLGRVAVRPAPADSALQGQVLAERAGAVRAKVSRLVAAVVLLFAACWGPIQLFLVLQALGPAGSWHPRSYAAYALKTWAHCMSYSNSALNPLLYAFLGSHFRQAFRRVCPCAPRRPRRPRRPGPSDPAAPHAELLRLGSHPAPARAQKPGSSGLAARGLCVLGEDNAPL
Chain of 5-hydroxytryptamine receptor 2A (Homo sapiens) (P28223 whole entry, looked up): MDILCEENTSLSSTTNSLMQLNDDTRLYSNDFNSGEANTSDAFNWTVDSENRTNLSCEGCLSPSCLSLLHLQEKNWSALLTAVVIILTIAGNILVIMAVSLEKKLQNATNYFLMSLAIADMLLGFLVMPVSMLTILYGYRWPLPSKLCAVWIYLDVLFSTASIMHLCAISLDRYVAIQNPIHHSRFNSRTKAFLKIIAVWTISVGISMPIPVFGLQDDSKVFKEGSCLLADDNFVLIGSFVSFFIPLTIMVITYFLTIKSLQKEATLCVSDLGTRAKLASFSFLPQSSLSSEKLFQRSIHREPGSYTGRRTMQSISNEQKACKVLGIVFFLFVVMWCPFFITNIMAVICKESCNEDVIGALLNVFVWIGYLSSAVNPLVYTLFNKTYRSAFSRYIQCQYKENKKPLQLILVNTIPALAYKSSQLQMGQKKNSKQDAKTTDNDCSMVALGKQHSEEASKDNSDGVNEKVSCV
Chain of Muscarinic acetylcholine receptor M1 (Homo sapiens) (P11229 whole entry, looked up): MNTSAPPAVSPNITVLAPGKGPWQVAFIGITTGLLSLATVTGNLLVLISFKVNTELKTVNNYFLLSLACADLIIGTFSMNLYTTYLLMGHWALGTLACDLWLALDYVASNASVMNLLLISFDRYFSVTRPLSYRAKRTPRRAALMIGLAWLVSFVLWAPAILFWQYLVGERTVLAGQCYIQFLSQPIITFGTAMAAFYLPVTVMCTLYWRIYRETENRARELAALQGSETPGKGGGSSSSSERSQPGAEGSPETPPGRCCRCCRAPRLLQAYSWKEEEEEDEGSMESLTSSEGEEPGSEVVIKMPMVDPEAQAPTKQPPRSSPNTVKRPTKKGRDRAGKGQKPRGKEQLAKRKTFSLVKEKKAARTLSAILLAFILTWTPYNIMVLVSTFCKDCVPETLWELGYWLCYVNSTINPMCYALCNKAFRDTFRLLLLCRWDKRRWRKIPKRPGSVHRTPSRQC
Chain of Beta-2 adrenergic receptor (Homo sapiens) (P07550 whole entry, looked up): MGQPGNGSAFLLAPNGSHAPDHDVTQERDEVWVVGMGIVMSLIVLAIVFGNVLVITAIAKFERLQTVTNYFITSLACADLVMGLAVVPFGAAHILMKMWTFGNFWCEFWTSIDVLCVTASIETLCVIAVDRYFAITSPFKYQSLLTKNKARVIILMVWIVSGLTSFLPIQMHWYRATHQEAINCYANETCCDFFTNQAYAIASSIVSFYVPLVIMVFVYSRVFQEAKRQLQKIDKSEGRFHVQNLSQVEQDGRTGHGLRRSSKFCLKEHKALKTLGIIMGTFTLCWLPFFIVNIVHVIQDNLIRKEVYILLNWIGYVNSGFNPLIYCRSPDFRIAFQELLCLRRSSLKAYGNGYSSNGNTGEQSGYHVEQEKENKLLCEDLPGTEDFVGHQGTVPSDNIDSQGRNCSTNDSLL

S=C1NC=NC2N=CNC12 (stereo not given)
not listed: [16] | [17] | [18] | [19] | [20]
inactive: all other assays above

CCCCCCCCCCCCCC[n+]1ccccc1
active: [1] 27.3 µM | [3] 34.7 µM | [8] 32.4 µM
inactive: [2] | [4] | [5] | [6] | [7] | [14] | [15]

CC(C)CC(C)CC(C)CC(C)COC(=O)c1ccccc1C(=O)OCC(C)CC(C)CC(C)CC(C)C (stereo not given)
not listed: [8]
inactive: all other assays above

CCOC(=O)O[C@H](C)OC(=O)c1ccc2c(c1)cc(C(=O)NC1CCN(C(C)C)CC1)n2Cc1cc(-c2ccc(Cl)s2)on1
active: [1] 11.4 µM | [17] 38.1 µM | [15] 50.9 µM
not listed: [11] | [13] | [14] | [16] | [18] | [19] | [20]
inactive: all other assays above

CCCCCCC(CCCCCCCCCCC(=O)OCC(COC(C)=O)OC(C)=O)OC(C)=O (stereo not given)
not listed: [8]
inactive: all other assays above

C#CC(C)N(C)C(=O)Nc1ccc(Cl)cc1 (stereo not given)
not listed: [16] | [18] | [19] | [20]
inactive: all other assays above

COc1cc(OC)cc(OC)c1
not listed: [16] | [17]
inactive: all other assays above
